These results are taken from PubChem BioAssay AID1159506 (National Center for Advancing Translational Sciences (NCATS), 2015).

In all, about 59,000 sequences were measured (the read-out: median about -0.00055, lowest 2% from about -2 on). The sample as a whole holds a higher share of the lowest values than the screen did.

A short description of the assay: Identification of proteins required for the processing of the EWS-FLI1 nascent transcript.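 Also: robust z of luciferase light less the median z of siRNAs with the same seed.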 The note with it: TC32 Ewing sarcoma NR0B1-luc vs CMV-luc (EWS-FLI1 target promoter against control promoter), 48 h; screened at 20 nM (by protocol). In short, it runs like this: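 Readout: OneGlo luminescence, 48 h post-transfection, TC32-NR0B1-luc vs TC32-CMV-luc in parallel. siRNA 20 nM final, RNAiMax lipid, 600 cells/well; z-score-MAD transformed, then seed-adjusted.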
For the sequence UAAUCGUUUCUACAAGAUC against ATF7IP, the seed-corrected z-score was -2.43.

Consider UAGCCUAUGGUACAAGUUC against ERVFRD-1, for which the seed-corrected z-score is 0.353.

UAUAGUCUGCGUAGAGUUC against BSCL2 had a seed-corrected z-score of 0.905.

As to AUAGUCACAAAUGAAUCCG against PLS3, the seed-corrected z-score is 0.171.

As for UCUAGGAAAAGGACUCGGC against IKZF2, the seed-corrected z-score is 0.168.

Sequence AAUUUAUUCCAAACUUGUC against ME3 gave a seed-corrected z-score of -2.03.

AAUGAGGCAGGCAUGUUGG against PNMT: the seed-corrected z-score is 1.18.

AUCUCUGUAAGAUUGAUUC against ELMOD2 returned a seed-corrected z-score of 0.0598.

For the sequence UAGCAUGAAACUUUUGUUG against STK35, the seed-corrected z-score is 0.199.

Sequence UGAACCACCAGGGUAUACG against CDH1 came in with a seed-corrected z-score of 1.03.

Consider UUCCCUCUUUGGGUCUUCC against SNX11, for which the seed-corrected z-score is 0.0123.

Consider UUCAGCAUCUUUGUCGACC against RTFDC1, for which the seed-corrected z-score is -0.168.

UAUUUGCGAAGUCAUGAGG against COPB1 gave a seed-corrected z-score of -3.25.

For UCUUUGACAAUAUCAACAG against UBE3D, the seed-corrected z-score was -0.267.

For the sequence UGUUUGAUGACAAGGGUUG against POLE2, the seed-corrected z-score is -2.32.

For UUCUCCAUCAAAUUAGCCG against LIN52, the seed-corrected z-score was 0.578.

As for AAAACUUCACCUUAUACUC against SDF4, the seed-corrected z-score turned out to be -0.483.

UUUGUUCCAGGGAUGUACU against CYCS displayed a seed-corrected z-score of 0.577.

As for UUUGCAGCUAGUGAUGCGC against ABHD8, the seed-corrected z-score is -0.567.

In turn, AUCGCUGUAGCACUUGUGC against PKP3 showed a seed-corrected z-score of -0.54.

In turn, UCAAUGACAGCUAAUAGCC against ARL13A came in with a seed-corrected z-score of -1.36.

On to UAUCCAACUAUCUAAACUG against TMEM184C, for which the seed-corrected z-score was -16.9.

Consider UCUGCAACAAGAUCAACAG against POP5, for which the seed-corrected z-score amounted to 0.345.

Turning to UUUGUCGUCACUGUAUUCC against ING5, the seed-corrected z-score was -0.505.

For UGUCAUAUACGCUCCAUAC against EYA4, the seed-corrected z-score came to -0.104.

UUCCUGCUGCGUACACUUC against KCNAB3 registered a seed-corrected z-score of -0.0212.

Take UUUAGAUCUAGAAUUACAC against SPESP1: the seed-corrected z-score is -0.539.

The sequence UCUGUUCUCGGUCAAAGAC against DCAF11 returned a seed-corrected z-score of -0.91.

UAGUUGUCCUUCAUAAUUC against CCDC67: the seed-corrected z-score was -2.53.

Consider UUUUUCCAUACUUCAAGCC against QRICH1, for which the seed-corrected z-score turned out to be -0.708.

For UCCAGUUGUAGUUCGGCAG against KISS1, the seed-corrected z-score is -2.32.

In turn, UCUGUCUCCGCUUGGAGUG against FOS showed a seed-corrected z-score of 0.622.

Regarding AAACCGUCCUUCCUCAUGC against IL16, the seed-corrected z-score amounted to 0.0574.

For the sequence UUCUAAGAAAGCGAGCUGC against EID2B, the seed-corrected z-score is -0.614.

The sequence UCUCUGCUCAAUGUUUUCU against LBH gave a seed-corrected z-score of -2.25.

On to AUCAGUACUAAAAUAUCGG against ATG2B, for which the seed-corrected z-score is 0.25.

The sequence UAAUUAAUAUCGUCCAGAG against C6orf120 displayed a seed-corrected z-score of -0.208.

In turn, UAUGUACAGAGACACCAGG against MC5R displayed a seed-corrected z-score of -2.92.

Sequence ACAACUAUGAUUUUAAGGC against ACSL1 yielded a seed-corrected z-score of 0.252.

UUCUUCAACCUUGAGGCGG against SNAPC5: the seed-corrected z-score was 0.755.

As for AAAGUCAUCAGCAAUUUGG against OR10G8, the seed-corrected z-score was -1.41.

For the sequence UUUCUCAUCACUAGAAGUC against PPIH, the seed-corrected z-score was -0.684.

In turn, UUGAUGUACAGAUACCAGG against BTBD18 registered a seed-corrected z-score of -2.42.

The sequence UCUCCUUACAUAACACUUC against EPHX2 had a seed-corrected z-score of 0.0978.

UUUCUUAAUGGUGGUGCCC against SLC7A7 had a seed-corrected z-score of -0.929.

UCCGGAGUAAGCUUCAACC against DHX9 gave a seed-corrected z-score of -0.429.

For the sequence UAAGGUUGGUGACUGGAGA against MUC6, the seed-corrected z-score was -0.303.

For the sequence UCUUCACGCAGUAUCUUUC against SLC25A13, the seed-corrected z-score was 1.22.

AUCUGGUUCAUUACAGUAG against BSDC1 came in with a seed-corrected z-score of -2.55.

For AUACUGGUUAGAAUCAGAC against EVI5, the seed-corrected z-score was -0.0438.

Consider AUUCUUACAAUCUAAAGGC against SUPT7L, for which the seed-corrected z-score was 0.435.

AAGGUUUUCCGAGUAACUC against LYZL6 returned a seed-corrected z-score of 1.38.

AAAGUUGCUAUGAAGCGAG against PSMA8 registered a seed-corrected z-score of -2.62.

As to AAUCUUAAAUUUUCCGAGC against RGS7, the seed-corrected z-score turned out to be -0.282.

For the sequence UUACCUAUCCCUGAGACAC against MICAL2, the seed-corrected z-score is 0.383.

For the sequence UGAUAACCCACAUUGAAGG against DEGS1, the seed-corrected z-score was -0.494.

The sequence AAUGGGAAAAGAAUUGCUU against IGFBP7-AS1 showed a seed-corrected z-score of 0.0752.

In the case of UACAUGAGCCUUGAUCUGG against FAU, the seed-corrected z-score was determined as 1.08.

Sequence UACAGACAUAUGUACAUCC against CCDC12 gave a seed-corrected z-score of -2.89.

UUUCCGAAAAUUUAGUGGG against ATAD2 registered a seed-corrected z-score of 0.659.

On to AAUGCUUUUAAUGCUCUUC against CARHSP1, for which the seed-corrected z-score was -0.968.

Consider UAACACUUUCAUUCCUGUC against FAM86B1, for which the seed-corrected z-score was -1.15.

UUUAGAGCGAGUGGUUAGC against PPHLN1: the seed-corrected z-score amounted to 0.884.

ACACUGUAAAGCUCGGUGC against LARP1 yielded a seed-corrected z-score of 0.106.

In the case of UUCUUUUAUUGCCUCGGGU against KISS1, the seed-corrected z-score was 0.198.

Sequence UGCUCUAGCACAGUGUUCC against CCDC87 came in with a seed-corrected z-score of -2.86.

UGCAUUCCCACCAAUGUUG against EIF2B2 showed a seed-corrected z-score of -0.2.

As for UAAUGCUUGAGGCACUUGG against CALHM2, the seed-corrected z-score was 0.134.

For UUUGCUAGAAGCCUUCUUG against DOK6, the seed-corrected z-score was -0.847.

Turning to UCCUGGUUAAAUAGGAAGG against BLID, the seed-corrected z-score came to -0.822.

As to UUGCAGAGCAUGUGAGUCC against KRTAP13-3, the seed-corrected z-score stood at -0.281.

Turning to UUUGAGUAGAGCAGCAUCC against SENP3, the seed-corrected z-score is -2.41.

Consider UAACUUUUCCCUUAUUCAG against FAM90A3P, for which the seed-corrected z-score is 0.873.

The sequence UAGUGGAUGUCAAACGAGG against CTSD registered a seed-corrected z-score of 0.501.

In turn, AGUUGAAUAAGAAAGUACC against MTM1 had a seed-corrected z-score of 1.55.

With AAUGGUCUUGUGAAUGGUC against LSM12, the seed-corrected z-score is -2.08.

Regarding UUCUGCAUCAUAAUUGUCG against ADPRHL1, the seed-corrected z-score was -0.679.

On to UUGCUAUCCAUGUAUAGCC against SLITRK1, for which the seed-corrected z-score was 0.475.

Turning to AAAUUCGUAAGCUCUGUGG against C2orf70, the seed-corrected z-score is 1.37.

As for UCUCGAACCUGGAGAAUGC against FAM109B, the seed-corrected z-score is 0.134.

In turn, UCAGCUCCAACUGAAGGUC against ID1 yielded a seed-corrected z-score of 0.724.

For the sequence UCUGUUACUUCUGGUUUGC against BAAT, the seed-corrected z-score is -0.229.

Sequence AAAGGCGUAGAGGAGCUGG against TRIB3 showed a seed-corrected z-score of -3.4.

UGAGAUGAACUGAUCUUGC against OR10W1 displayed a seed-corrected z-score of 0.324.

AUUGUAAUCGCGAAUAUCC against MESDC2 returned a seed-corrected z-score of 0.809.

The sequence AACACGUUGCCUGUCUUUC against NUTM2A-AS1 had a seed-corrected z-score of 0.413.

For AUCGUUCACGUCUUGAUCC against CPSF6, the seed-corrected z-score is -0.744.

In turn, CAGGUAGAACGUGUCGUCC against ENDOG displayed a seed-corrected z-score of 0.88.

As to UUUAGCAACAGAGUCCACC against MAP2K6, the seed-corrected z-score was 0.538.

The sequence UUGGUUGCAAAGGAACUCC against NAB1 gave a seed-corrected z-score of -2.58.

Sequence UCUGAAUCCACUAACACUG against TMEM87B gave a seed-corrected z-score of -0.0559.

Take UACCGGAAAGACAAGAUAG against CRYBG3: the seed-corrected z-score was 0.146.

The sequence UCGUCUUCGCUUUAUAUCC against EFR3A had a seed-corrected z-score of -3.4.

As for UAAAUAGUUCUCGUCUUUC against EHF, the seed-corrected z-score was found to be 0.511.

On to AAAGCUAACAUAUUGUAGU against MSGN1, for which the seed-corrected z-score is -0.0625.

In turn, AGAUUGGUCAAAGCCUUUC against ZNF319 showed a seed-corrected z-score of -2.3.

ACAGCAAGCAUUCAGAGUC against MMS19 came in with a seed-corrected z-score of 0.146.

Turning to AAAACAUACAUUGACUUGC against LINC01098, the seed-corrected z-score is -0.153.

Regarding UACUUGAGCACGUCGAUGA against C19orf68, the seed-corrected z-score amounted to -0.256.

In the case of AUCUGAUCCAUAUUCUCCC against DIEXF, the seed-corrected z-score is 0.628.

Consider UGAUGUACUGUGGAAGGUC against MAST3, for which the seed-corrected z-score is -1.59.

Sequence AAACCUUCCGGUUUAGAUG against KCNH5 had a seed-corrected z-score of -0.00192.

In turn, UGAGUUGCAGUCCUCCACG against C9orf173 yielded a seed-corrected z-score of -2.17.

For UGUAGAAUGAUCACCAACC against PCNX4, the seed-corrected z-score was 0.471.

With UCAUAGGACCAGUCAAUGC against CPA2, the seed-corrected z-score stood at 0.13.

As to AUUGAGGUAGGAGCCGUCG against FGFRL1, the seed-corrected z-score is -2.32.

In turn, UUAAUUACUCUCUUCAAUG against UGT2B7 gave a seed-corrected z-score of -0.533.

For the sequence ACAUGAUCCAUCCAAAUGC against CD163, the seed-corrected z-score turned out to be -0.0516.

AUGGUAGACACCUUAGUUC against RPL7P23 registered a seed-corrected z-score of -2.39.

For the sequence UGAAGGCCAACCGCUCUGU against ALG1L6P, the seed-corrected z-score was 0.486.

UAAGUCGAACCUUAUCUCC against AIM2 returned a seed-corrected z-score of -0.16.

Consider AGACGUUCCAUUCAUAUCU against RBMY1F, for which the seed-corrected z-score is 0.399.

For the sequence AUAGUAAUCAUCCAGAGCA against ARHGEF35, the seed-corrected z-score is -0.685.

For the sequence AUAGCUGCAGGAUCUAAGC against POLR3A, the seed-corrected z-score was -3.95.

UUCUCGAUCAUCCUGAUCU against BGN had a seed-corrected z-score of -3.

The sequence UCCGUUUCCAUAAUUACAG against SCUBE1 gave a seed-corrected z-score of -0.917.

Regarding AUUCGGAUUUGGGUCGUGC against PCDHGB2, the seed-corrected z-score is 0.36.

Turning to UUUCCAUAGACUUUCCCAC against KLF9, the seed-corrected z-score was found to be -0.352.

In turn, UAGAUGUUGACGCCCAUGG against MRPL54 yielded a seed-corrected z-score of 0.63.
